# Shown is part of a subset that was picked to be rich in hits.
# TTR transcr act: activators of transthyretin transcription | hit rate 1.3% among 92,000 | activation, % at 16.7 µM | AID 1117267 | SH-SY5Y TTR promoter Gaussia luciferase, luminescence; 100% = recombinant luciferase protein wells;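 active = activation above the mean of all tested compounds plus 3 SD, cut at about 9.5% in these data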;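 also: cells exposed to compounds for one day before reading; 0% = median of all test compound wells on the plate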
# HuH7 TTR inh: decreases TTR transcription in HuH7 cells in activator counter-screen | shares compounds with TTR transcr act | HuH7 TTR promoter-Gaussia luciferase reporter, luminescence | inhibition, % at 16.7 µM | hit rate 4% among 1,100 | AID 1117279;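 active = average inhibition above the solvent-only control wells' mean plus 3 SD, cut at about 15% in these data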;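 also: 0% = cells with DMSO only and 100% = cells with inhibitor control FD; inhibitors lower well luminescence so higher value means more inhibition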
# TTR act confirm: human TTR transcription activation, confirmation | activation, % at 16.7 µM | 1,100 tested, under 10 active | SHSY5Y TTR promoter Gaussia luciferase, luminescence; 100% = purified Lucia enzyme wells, no cells | shares compounds with TTR transcr act;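 active = mean activation above a set limit taken from the earlier primary screen, cut at about 11% in these data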;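 also: 0% = DMSO-treated cells and 100% = recombinant Lucia luciferase without cells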
# * hit, by the source's call.
SMILES,TTR transcr act,others
Cc1cccc(C(=O)Nc2nc3ncccn3c2-c2ccc(C(F)(F)F)cc2)c1,-0.1,
CCOC(=O)Cn1c(=O)oc2cc(S(=O)(=O)N(CCN(C)C)Cc3ccccc3)ccc21,0.0,
Cc1nn(C)cc1NC(=O)C[C@H]1CC[C@H]2[C@@H](COc3ccc(NC(=O)Nc4ccccc4)cc3C(=O)N2C)O1,3.8,
C#CCOCCOCCOCCNc1nc(N2CCN(C(=O)[C@H]([C@@H](C)CC)n3cc(CCCCN)nn3)CC2)nc(N2CCN(C(=O)[C@H](Cc3ccc(O)cc3)n3cc(CCO)nn3)CC2)n1,0.8,
S=c1[nH]nc(COc2ccccc2)n1/N=C/C=C/c1ccccc1,19.5*,HuH7 TTR inh=-3.5;TTR act confirm=1.3
Cn1cnnc1SCc1ccc(C(=O)NN)cc1,-0.9,
Cc1cccc(NC(=O)C(C)Sc2nc3ccccc3c(=O)n2CCCN2CCOCC2)c1 (stereo not drawn),20.8*,HuH7 TTR inh=-10.7;TTR act confirm=1.3
C[C@@H]1CCCN1c1cccc2c1S(=O)(=O)N1CC[C@H](C1)O2,-1.2,
C[C@@H]1CCN(C2CC2)S(=O)(=O)c2ccc(N3CCC[C@H]3CO)cc2O1,0.1,
Cc1oc(=O)c(NC(=O)c2ccccc2)cc1C(C)O (stereo not drawn),5.5,
COC(=O)[C@@]12CCCCN1[C@H](c1ccc(SC3CCCCC3)cc1)[C@@H]1C(=O)N(C)C(=O)[C@@H]12,17.2*,HuH7 TTR inh=6.9;TTR act confirm=-1.2
CCCCC(=O)Nc1ccnc(-c2cccnc2)n1,-0.2,
COCC(=O)Nc1nnc(-c2cccs2)s1,0.9,
N#CN1CCC(NS(=O)(=O)c2cccc(C(F)(F)F)c2)CC1,-0.8,
CCCCC(=O)Nc1cc(C)c(NC(=O)c2cccs2)cn1,-2.3,
CCCCN1CC[C@H](C)Oc2cc(Br)ccc2S1(=O)=O,7.5,
O=C(NCCN1CCOCC1)c1cc(-c2ccco2)on1,3.0,
COCC(=O)N[C@H]1C[C@@H]2O[C@@H](CO)CC[C@@H]2O[C@@H]1CCc1ccc(-c2ccccc2)cc1,6.0,
COc1ccc(NC(=O)CCc2nc(-c3ccccc3F)no2)cc1,9.9*,HuH7 TTR inh=-16.6;TTR act confirm=0.1
CCOC(=O)N/N=C/c1ccc(F)cc1F,26.0*,HuH7 TTR inh=-4.3;TTR act confirm=-0.4
CCC[C@H]1[C@@H](NC(=O)c2cccc(C)c2)CC[C@@]23CCCN2C(=O)CCC[C@@H]13,-1.5,
CCCCCCCCN1C(=O)[C@@H](CC(=O)NCCC(C)C)C[C@@]2(C(=O)OC)C1=C[C@H](C(C)C)O[C@@H]2C1CC1,-0.2,
CCOc1cc(C(=O)NC(C)CC)cc(OCC)c1OCC (stereo not drawn),-3.3,
c1cc2c(cc1C1=Nn3c(nnc3C3CCCCC3)SC1)OCO2,9.9*,HuH7 TTR inh=30.4*;TTR act confirm=-0.6
C/C(=N\Nc1cc(C)nc(-c2ccccc2)n1)c1cccc([N+](=O)[O-])c1,-1.0,
SMILES,TTR transcr act,others
O=C(Nc1ccc(F)cc1)Nc1nc2ncccn2c1-c1ccc(F)cc1,-2.1,
C#CCNC(=O)C[C@H]1C[C@@]2(C(=O)OC)C(=C[C@H](C3CCCC3)O[C@@H]2C)N(Cc2ccco2)C1=O,5.0,
CCCc1cc(=O)[nH]c(SCC(=O)NC2CCCCC2)n1,-0.2,
O=S1(=O)c2ccc(N3CC[C@H](O)C3)cc2O[C@@H]2CCN1C2,1.3,
CCCc1nc(N)c(C#N)c(-c2cccnc2)c1CC,1.7,
O=C(NCc1cccc(Cl)c1)O[C@H]1CC[C@@]23CCCN2C(=O)CCC[C@H]3C1,-1.8,
CCOC(=O)[C@]12CCCC=C1N(CCCOC)C(=O)[C@@H]2CC(=O)N1CCCCC1,-0.2,
COc1ccc(NC(=S)Nc2ccc(S(=O)(=O)N3CCCCC3)cc2)cc1,12.1*,HuH7 TTR inh=12.4;TTR act confirm=-0.1
COc1ccc(N2CCN(CCCNC(=O)Cn3c(=O)c4cccn4c4c(C)ccnc43)CC2)cc1,1.6,
CC(C)(C)NC(=O)C(c1cccnc1)N(C(=O)c1cnc[nH]1)c1ccc(C(C)(C)C)cc1 (stereo not drawn),-2.9,
O=C(NCCc1ccccc1)OCc1cn(-c2cccc(C(F)(F)F)c2)nn1,4.2,
Cc1cccc(OCCC(=O)Nc2nnc(C)s2)c1,17.1*,HuH7 TTR inh=-16.1;TTR act confirm=1.2
Cn1ccc2cc(S(=O)(=O)N3CCN(S(=O)(=O)c4c(F)cccc4F)CC3)ccc21,1.3,
Cc1cc(C)nc(SCC(=O)N/N=C/C=C/c2ccccc2)n1,13.9*,HuH7 TTR inh=-12.4;TTR act confirm=0.1
OCCNc1nc2ccccc2nc1NCCO,0.6,
O=C(N/C(=C/c1cccnc1)C(=O)N1CCOCC1)c1ccccc1Cl,-1.2,
O=C(CN1CCc2ccccc2C1)Nc1ccc(F)cc1,1.6,
c1nc(NCC2CCOC2)c2cc(-c3ccc4c(c3)OCO4)ccc2n1 (stereo not drawn),-1.6,
CC(C(=O)Nc1ccc(S(=O)(=O)N2CCCC2)cc1)N(C)CC(=O)Nc1cccc(F)c1 (stereo not drawn),0.4,
O=C1CC(NNc2ccccc2)C(=O)N1c1ccccc1 (stereo not drawn),11.1*,HuH7 TTR inh=2.5;TTR act confirm=-1.0
CCOC(=O)[C@]12CCCC=C1N(CCCOC)C(=O)[C@@H]2CC(=O)N1CCC(c2ccccc2)CC1,0.2,
COC(=O)CNC(=O)CNC1(C(=O)NCCc2c[nH]c3ccccc23)CCCCC1,-1.9,
COc1ccc(CN(C)CC(=O)Nc2ccccc2C(F)(F)F)cc1,-0.8,
O=C(CSc1nnc2ccccn12)NCCc1ccc(Cl)cc1,1.0,
Cc1cccc(Cn2cc(COC(=O)N(C)Cc3ccccc3)nn2)c1,-2.1,
SMILES,TTR transcr act,others
Cc1cc(C)n2nc(C(=O)OCC(=O)Nc3ccc4c(c3)OC(F)(F)O4)nc2n1,-1.1,
Cc1ccccc1Cn1cc(COC(=O)Nc2ccc(F)cc2)nn1,0.4,
O=C(c1cccc(C(F)(F)F)c1)N1CCC(=O)N(C(CO)Cc2ccccc2)CC1 (stereo not drawn),1.2,
COc1ccc(CC(=O)c2ccc(OC)c(OC)c2)cc1,1.1,
COc1ccc(CNC2CCC23CCCCC3)cc1OC (stereo not drawn),-1.0,
Cc1cc(C)n2nc(C(=O)OCC(=O)c3ccccc3)nc2n1,-0.1,
CC(C)CCN1CCC[C@]2(N[C@H](c3ccccc3)[C@@H]3C(=O)N(Cc4ccccc4)C(=O)[C@@H]32)C1=O,1.8,
Cc1ccccc1CN1CCCCC(NC(=O)c2ccc(N(C)C)cc2)C1=O (stereo not drawn),13.0*,HuH7 TTR inh=11.2;TTR act confirm=-1.5
[O-]/C(=C(\C(=S)Nc1ccc(SC(F)F)cc1)[n+]1ccccc1)c1cc(Cl)ccc1Cl,22.3*,HuH7 TTR inh=20.5*;TTR act confirm=-1.2
COc1cc(S(=O)(=O)NC2CCCCC2C)ccc1Cl (stereo not drawn),3.3,
Cc1cc2nc(-c3ccccc3)c(CC3CCCCC3)n2c(C)c1Br,22.5*,HuH7 TTR inh=-8.1;TTR act confirm=0.7
C[C@H]1CN([C@@H](C)CO)S(=O)(=O)c2ccc(Br)cc2O[C@@H]1CN(C)C(=O)C1CCOCC1,24.5*,HuH7 TTR inh=-8.1;TTR act confirm=0.6
Cc1ccc(C(=O)N2CCCC(N3CCN(c4cccc(C(F)(F)F)c4)CC3)C2)s1 (stereo not drawn),-0.3,
CC(=O)N(C)c1ccc(N=Nc2c(C)[nH]n(-c3ccccc3)c2=O)cc1,11.3*,HuH7 TTR inh=-3.5;TTR act confirm=0.1
CC[C@@]1(c2cccc(Cl)c2)C(=O)N(C(=O)OC(C)C)N1C(=O)OC(C)C,-1.7,
CN(C(=O)COc1ccccc1)c1nc(-c2ccc(F)cc2)cs1,-0.5,
COc1cccc(NC(=O)CN(C)C(=O)c2c(-c3c(F)cccc3Cl)noc2C)c1,1.3,
C[C@H](CO)N1C[C@H](C)[C@H](CN(C)C(=O)CC2CC2)Oc2cc(Br)ccc2S1(=O)=O,0.1,
